From PubChem BioAssay
Shown are actives, neighbours in structure and some others; about 7.4% of the full set was active somewhere.
NPC1 promoter act: qHTS Assay for NPC1 Promoter Activators. 2.4% of 320,000 active. Potency, µM (doses to about 9.22 µM), without a hit: at the top dose activation, usual class: activators. Huh7 NPC1 promoter luciferase reporter, 24 h; note: % of control where 0% means no effect; nearly all actives have a fitted effect of over 60% in size
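NPC1 promoter–luciferase Huh7 cells; 24 h compound; luminescence.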
Rab9 promoter act: qHTS Assay for Rab9 Promoter Activators; Huh7 Rab9 promoter-luciferase reporter, luminescence, 24 h; Potency, µM (series often up to 9.22 µM), for the others: top-dose activation, negative = inhibition, hits mostly activators; 2.8% of 320,000 active; AID 485297, 2010; note: % of control where 0% means no effect; nearly all actives have a fitted effect of over 60% in size
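Cells were plated at 1500 per well in reduced-serum medium with 10% FBS and left 2 h. Compound in DMSO was then added for 24 h at 37 °C. Reporter signal was read by luminescence after 10 min with luciferase detection reagent.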
ELG1 genotoxic: qHTS screen for small molecules that induce genotoxicity in human embryonic kidney (HEK293T) cells expressing luciferase-tagged ELG1; 1.3% of 330,000 active; AID 504466, 2011; HEK293T ELG1-luciferase reporter, luminescence, 16 h; Potency, µM (highest dose often 46 µM), without a hit: at the top dose activity change, positive = activation, usual class: activators; note: % of control where 0% means no effect; nearly all actives have a fitted effect of over 60% in size
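Reporter readout depends on ELG1 protein level, which increases with genetic stress. After 16 hr compound exposure at 37 °C, luciferase activity was quantified using ONE-Glo.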
FLuc counter: qHTS profiling assay for firefly luciferase inhibitor/activator using purifed enzyme and Km concentrations of substrates (counterscreen for miR-21 project); Luciferin 4-monooxygenase (Photinus pyralis), P08659; purified FLuc, Km substrates, luminescence inhibition; Potency, µM (top dose mostly 57.5 µM), for inactives: at the top dose activity change, negative = inhibition, most hits filed as inhibitors; 6.9% of 360,000 active; AID 588342, 2011;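 note: plate controls were vehicle for no effect and reference inhibitor for full effect; nearly all actives have a fitted effect of over 55% in size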
Target sequence (P08659 whole entry, looked up): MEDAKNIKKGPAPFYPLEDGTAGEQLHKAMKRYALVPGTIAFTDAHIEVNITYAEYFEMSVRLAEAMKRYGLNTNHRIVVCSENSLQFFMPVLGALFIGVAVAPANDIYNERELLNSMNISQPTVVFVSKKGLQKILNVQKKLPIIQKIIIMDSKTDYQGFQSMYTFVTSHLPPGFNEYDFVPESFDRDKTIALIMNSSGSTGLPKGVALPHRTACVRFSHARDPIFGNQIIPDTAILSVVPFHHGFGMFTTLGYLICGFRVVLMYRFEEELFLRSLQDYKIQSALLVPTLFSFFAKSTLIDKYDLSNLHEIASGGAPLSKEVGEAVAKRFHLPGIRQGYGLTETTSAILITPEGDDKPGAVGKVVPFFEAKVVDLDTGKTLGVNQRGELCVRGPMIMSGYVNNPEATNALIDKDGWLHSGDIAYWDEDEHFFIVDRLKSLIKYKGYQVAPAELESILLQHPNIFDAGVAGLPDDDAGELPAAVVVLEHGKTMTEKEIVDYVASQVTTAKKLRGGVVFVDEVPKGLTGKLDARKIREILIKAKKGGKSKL
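Biochemical qHTS of compounds, final roughly 60 µM downward over six points, against 10 nM purified firefly luciferase using Km concentrations of substrates (10 uM D-luciferin, 10 uM ATP) in Tris acetate pH 7.5 buffer; luminescence output.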
SMN2 splice enh: qHTS Assay for Enhancers of SMN2 Splice Variant Expression | Potency, µM (top dose mostly 46.1 µM), for the others: top-dose activity change, positive = activation, actives largely listed as activators | HEK293 SMN2-luciferase splicing reporter, luminescence, 30-36 h | 2.8% of 210,000 active; note: % of control where 0% means no effect; nearly all actives have a fitted effect of over 55% in size
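HEK293 cells carry an SMN2 minigene-luciferase reporter in which exon 7 inclusion puts luciferase in frame. Cells were seeded at 2000 cells/well, attached for 10-12 hours, then exposed to compounds for 30-36 hours at 37C before ONE-Glo luminescence.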
* marks the source's active call; other numbers are inactive results. Calls come from the whole dose curve; as a rule, active = well fitted curve in the direction sought with a large enough effect; inconclusive = small, poorly fitted or top-dose-only effect, or another doubt; inactive = no such curve, though single readings can be large; an effect the other way counts as inactive or inconclusive. Potency is the fitted concentration of half-maximal effect.

For CCOc1ccc2nc(NC(=O)c3ccco3)sc2c1 the results were NPC1 promoter act 0.32µM*, Rab9 promoter act 0.32µM*, ELG1 genotoxic 1.3µM* and FLuc counter 0.67µM*.
COc1cc(OC)c(NC(=O)c2ccc3c(c2)N(Cc2ccc(C)cc2)CCS3)cc1Cl was read as FLuc counter -2% and SMN2 splice enh -5%.
Screening COCc1cc(=O)n2c([nH]c3ccccc32)c1C#N returned NPC1 promoter act -1%, Rab9 promoter act 8%, ELG1 genotoxic 19%, FLuc counter 19µM* and SMN2 splice enh inconclusive.
For O=C(N/N=C/c1ccccn1)c1cc(-c2ccc(Br)cc2)nc2ccccc12 the results were NPC1 promoter act -4%, Rab9 promoter act -3%, ELG1 genotoxic inconclusive and FLuc counter 5.4µM*.
Screening OC1CCCN(C(=S)Nc2ccc(SC(F)F)cc2)C1 (stereo not given) returned NPC1 promoter act 14%, Rab9 promoter act 14%, ELG1 genotoxic 9%, FLuc counter 11µM* and SMN2 splice enh inconclusive.
`Cc1cc(Cn2nc(-c3ccccc3)cc2C(=O)NCc2cccs2)on1` gave NPC1 promoter act -1%, Rab9 promoter act 2%, ELG1 genotoxic -1% and FLuc counter 3%.
Screening COc1cc(C=C2C(=O)OC(C)(C)OC2=O)ccc1OCC(=O)Nc1ccccc1 returned NPC1 promoter act -3%, Rab9 promoter act -8%, ELG1 genotoxic inconclusive, FLuc counter 11µM* and SMN2 splice enh 14%.
Screening CC[n+]1c(/C=C/c2ccc(OC)c(OC)c2)ccc2ccccc21 returned NPC1 promoter act 15%, Rab9 promoter act 5%, ELG1 genotoxic 10µM* and FLuc counter 3.4µM*.
Screening Nc1cc(N)nc(SCc2ccccc2)n1 returned NPC1 promoter act inconclusive, Rab9 promoter act 2.8µM*, ELG1 genotoxic inconclusive, FLuc counter 19µM* and SMN2 splice enh 11µM*.
For COc1ccc(OC)c(-c2cc(C(=O)N3CCCc4ccccc43)no2)c1 the results were NPC1 promoter act -4%, Rab9 promoter act 10%, ELG1 genotoxic -7%, FLuc counter 2% and SMN2 splice enh -7%.
`CCOC(=O)c1sc(NC(=O)c2ccc3nc[nH]c3c2)nc1C` gave NPC1 promoter act -7%, Rab9 promoter act 2%, ELG1 genotoxic inconclusive and FLuc counter 5.4µM*.
`O=C(NCc1cccnc1)C(=O)NCC1OCCCN1S(=O)(=O)c1ccccc1` (stereo not given) gave NPC1 promoter act -2%, Rab9 promoter act 1%, ELG1 genotoxic 2%, FLuc counter 0% and SMN2 splice enh 0%.
For CCc1cccc(C)c1NC(=O)CN1C(=O)c2c(c3ccccc3n2C)C1c1ccc(OC)cc1 (stereo not given) the results were FLuc counter -2%.
For CCOc1ccc(CNC(=O)c2ccc3nc(C(C)C)oc3c2)cc1 the results were FLuc counter -2%.
CCOC(=O)C1=C(N)Oc2c(c(=O)[nH]c3ccccc23)C1c1ccccc1 (stereo not given) was read as NPC1 promoter act 1%, Rab9 promoter act 1%, ELG1 genotoxic 3%, FLuc counter 4% and SMN2 splice enh -4%.
For Clc1ccc(OCc2nc(-c3ccncc3)no2)c(Cl)c1 the results were NPC1 promoter act 0.89µM*, Rab9 promoter act 0.63µM*, ELG1 genotoxic 7.3µM*, FLuc counter 2.1µM* and SMN2 splice enh 16µM*.
Screening O=C(Nc1cccc(F)c1)N1CC[C@@]2(CCCN(C(=O)c3cnccn3)C2)C1 returned SMN2 splice enh -10%.
`Brc1ccc(/C=N/Nc2ccc3ccccc3n2)cc1` gave NPC1 promoter act 3.5µM*, Rab9 promoter act 2.5µM*, ELG1 genotoxic inconclusive, FLuc counter 3µM* and SMN2 splice enh inconclusive.
`O=C(COC(=O)/C=C/c1cccs1)Nc1cccc(S(=O)(=O)N2CCCC2)c1` gave NPC1 promoter act -6%, Rab9 promoter act 1%, ELG1 genotoxic -5%, FLuc counter inconclusive and SMN2 splice enh -7%.
COc1cccc2cc(-c3nc(-c4cccs4)cs3)c(=O)oc12 was read as NPC1 promoter act 3.5µM*, Rab9 promoter act 3.5µM*, ELG1 genotoxic inconclusive, FLuc counter 5.4µM* and SMN2 splice enh 14µM*.
`COc1ccc(/C=C/c2nnc(NC(=O)CC(C)C)s2)cc1` gave NPC1 promoter act 12%, Rab9 promoter act 12%, ELG1 genotoxic 0% and FLuc counter inconclusive.
For CCc1ccc(OCC(=O)Nc2ccc(S(=O)(=O)Nc3onc(C)c3C)cc2)cc1 the results were FLuc counter 12µM* and SMN2 splice enh -3%.
Screening Cc1ccc(-n2ncc3c(Nc4cccc(C(F)(F)F)c4)ncnc32)cc1C returned FLuc counter 15µM*.
O=C(/C=C/c1cccc(Cl)c1)Nc1ccncc1 was read as NPC1 promoter act 1%, Rab9 promoter act 24%, ELG1 genotoxic 3%, FLuc counter 17µM* and SMN2 splice enh -1%.
`Cc1c(CC(=O)NCCCC(=O)O)c(=O)oc2cc3occ(-c4ccccc4)c3cc12` gave NPC1 promoter act 0%, Rab9 promoter act 7%, ELG1 genotoxic 4% and FLuc counter 19µM*.
For COc1ccccc1/C=C/C=N/n1c(C)nnc1C the results were NPC1 promoter act -3%, Rab9 promoter act -1%, ELG1 genotoxic 8% and FLuc counter 1%.
For C=CCOc1ccccc1CNc1ccc2c(c1)OCCO2 the results were NPC1 promoter act inconclusive, Rab9 promoter act inconclusive, ELG1 genotoxic inconclusive, FLuc counter 0.85µM* and SMN2 splice enh -29%.
Screening O=C(Cc1ccc(Br)cc1)Nc1ncc([N+](=O)[O-])s1 returned NPC1 promoter act inconclusive, Rab9 promoter act inconclusive, ELG1 genotoxic -3% and FLuc counter inconclusive.
Clc1ccccc1C1Nc2cccc3cccc(c23)N1 was read as NPC1 promoter act -4%, Rab9 promoter act 11%, ELG1 genotoxic -8% and FLuc counter inconclusive.
For COc1cc(-c2nc(-c3ccccn3)no2)cc(OC)c1OC the results were NPC1 promoter act inconclusive, Rab9 promoter act 28%, ELG1 genotoxic inconclusive, FLuc counter inconclusive and SMN2 splice enh 17%.
Screening CC(C)c1ccc(CNc2ccc([N+](=O)[O-])cn2)cc1 returned NPC1 promoter act inconclusive, Rab9 promoter act inconclusive, ELG1 genotoxic inconclusive, FLuc counter 9.5µM* and SMN2 splice enh 16µM*.
Screening CCN1CCN(Cc2ccc(NC(=O)Nc3ccccc3OC)cc2)CC1 returned NPC1 promoter act inconclusive, Rab9 promoter act inconclusive, ELG1 genotoxic 18µM* and FLuc counter 11µM*.
